MCF10A rereplic = A quantitative high throughput screen for small molecules that induce DNA re-replication in MCF 10a normal breast cells. MCF 10A DNA re-replication, Hoechst nuclear intensity, 48 h. Potency, µM (highest dose often 46.1 µM), most hits filed as activators. 350,000 tested, 2.9% active. AID 624296, 2012; also: nearly all actives have a fitted effect of over 50% in size
PINK1 modulator = A Quantitative High throughput Screen to Identify Chemical Modulators of PINK1 Expression. PINK1 immunofluorescence, high-content cytometry, 24 h. 410,000 tested, 0.2% active. Potency, µM (highest dose often 76.6 µM), hits mostly activators. AID 624263, 2012; active = well fitted activation curve with a large enough effect; inconclusive = small, poorly fitted or top-dose-only effect; cell line not stated here; also: nearly all actives have a fitted effect of over 65% in size
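Decision-based qHTS: stable cells, 24 h exposure to five compound concentrations, CCCP as control. Fixed cells stained for PINK1 plus nuclear, mitochondrial and cell markers, cytometer read.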
ATXN2 expr inh = Primary qHTS for Inhibitors of ATXN expression | HEK-293 ATXN2-luciferase reporter, luminescence, 24 h | Potency, µM (series often up to 57 µM), most hits filed as inhibitors | 360,000 tested, 0.72% active | AID 1745845, 2022; also: nearly all actives have a fitted effect of over 55% in size
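qHTS (up to 57 uM final) was run with 24 h compound exposure of reporter cells at 37 °C. Each well was multiplexed: SteadyGlo luminescence measured ATXN2-luciferase expression after a fluorogenic Gly-Phe-AFC viability readout (25 uM final).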
S2 tox = Viability Counterscreen for Primary qHTS for Inhibitors of ATXN expression; 400,000 tested, 0.49% active; AID 651635, 2014; S2 cells (HEK-293 line with an ATXN2-luciferase reporter) viability, CellTiter-Fluor protease fluorescence, 24 h; Potency, µM (series often up to 56.7 µM), usual class: cytotoxic; also: nearly all actives have a fitted effect of over 40% in size
SW480 rerep = A quantitative high throughput screen for small molecules that induce DNA re-replication in SW480 colon adenocarcinoma cells | SW480 DNA re-replication, Hoechst DNA content imaging, 48 h | Potency, µM (doses to about 46.1 µM), hits mostly activators | 340,000 tested, 1.8% active | AID 624297, 2012; also: nearly all actives have a fitted effect of over 55% in size
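Readout is total intensity of Hoechst-stained nuclei, excited at 405 nm and collected at 500-530 nm. Compound treatment lasted 48 hr at 37 C in 5% CO2 before staining.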
IL1B secr inh = qHTS for Inhibitors of Inflammasome Signaling: IL-1-beta AlphaLISA Primary Screen; 360,000 tested, 4.7% active; THP-1 LPS/ATP IL-1B secretion, AlphaLISA, 16 h; hits give low values; activity change, % at 57.5 µM; in the data active = activity change below about -50%; inconclusive = mostly about -30% to -49%
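THP-1 cells pretreated 1 hr with compounds (up to 57.5 uM final), then stimulated with LPS (250 ng/mL final) plus ATP (1.25 mM final); secreted IL-1B measured by AlphaLISA after 16 hr, decreased signal indicating inhibition.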
Of the large screens only hits and unclear results are named; the others gave an inactive call; ! = a repeat was not active. An excerpt weighted towards active compounds, which were near 7.1% of everything screened. Unless noted, calls follow the shape of the dose curve; as a rule, active = well fitted curve in the direction sought with a large enough effect; inconclusive = small, poorly fitted or top-dose-only effect, or another doubt; inactive = no such curve, though single readings can be large; an effect the other way counts as inactive or inconclusive.

Cc1nc(-c2ccc(NC(=O)c3ccccc3Br)cc2)cs1	IL1B secr inh -52
COc1cc(C2c3cc4c(cc3OC(NCCc3ccccc3)C2C)OCO4)cc(OC)c1OC (configuration not stated)	MCF10A rereplic 1µM, SW480 rerep 1µM
Nc1ccc(Br)cc1C(NCC(=O)O)c1ccccc1 (configuration not stated)	SW480 rerep 6.5µM
CCOC(=O)c1nc(NCc2ccc(Cl)cc2)c2c(C)noc2n1	none (no result: MCF10A rereplic, SW480 rerep, IL1B secr inh)
COc1cc(=O)n2c(c1C(=O)NC(C)c1ccco1)CCN(Cc1ccnc3ccccc13)CC2 (configuration not stated)	none (no result: MCF10A rereplic, ATXN2 expr inh, SW480 rerep, IL1B secr inh)
COc1cc2c(c(OC)c1OC)-c1ccc(OC)c(=O)cc1C(NC(=O)c1ccccc1)CC2 (configuration not stated)	MCF10A rereplic inconclusive, SW480 rerep 0.021µM
NC(=S)N=Nc1c(O)[nH]c2ccc(F)cc12	none
COCCCNC(=O)c1ccc(Cn2c(=O)c3cccn3c3cccnc32)cc1	none (no result: MCF10A rereplic, ATXN2 expr inh, S2 tox, SW480 rerep, IL1B secr inh)
CC(C)NC(=O)CSc1cn(CC(=O)N2CCCCCC2)c2ccccc12	none (no result: MCF10A rereplic, ATXN2 expr inh, S2 tox, SW480 rerep, IL1B secr inh)
CCOCCCNC(=O)c1cc2c(=O)n3cccc(C)c3nc2n1C	MCF10A rereplic inconclusive, SW480 rerep 0.651µM
CCN(CC)CCOc1ccc2c(c1)C(=NO)c1cc(OCCN(CC)CC)ccc1-2	ATXN2 expr inh 11µM, S2 tox 8.9µM, IL1B secr inh -105 (no result: PINK1 modulator)
O=C(CCc1nc2ccccc2c(=O)[nH]1)NNC(=O)c1cccc(Cl)c1	SW480 rerep 29.1µM
Cc1c(C(=O)NC2CCCCC2)sc2ncnc(NCCN(C)C)c12	none (no result: MCF10A rereplic, ATXN2 expr inh, SW480 rerep, IL1B secr inh)
CCN(CC(=O)Nc1c(F)cccc1F)C(=O)CCc1nc2ccccc2c(=O)[nH]1	SW480 rerep 29.1µM
Cc1ccccc1NC(=O)c1nc(S(C)(=O)=O)ncc1Cl	MCF10A rereplic inconclusive, SW480 rerep inconclusive, IL1B secr inh -98 (no result: ATXN2 expr inh, S2 tox)
O=[N+]([O-])c1ccc2oc(C(O)c3cccc(Cl)c3)cc2c1 (configuration not stated)	MCF10A rereplic inconclusive, PINK1 modulator inconclusive, ATXN2 expr inh inconclusive, IL1B secr inh -93
COC(=O)c1ccc(NC(=O)CN(Cc2ccccc2)S(=O)(=O)c2ccc(Cl)cc2)cc1	ATXN2 expr inh inconclusive, S2 tox inconclusive (no result: MCF10A rereplic, SW480 rerep, IL1B secr inh)
Cc1ccc2nc(Nc3ccc4[nH]c(=O)[nH]c4c3)c(-n3nc(C)cc3C)nc2c1	ATXN2 expr inh inconclusive, S2 tox inconclusive, IL1B secr inh -89.5
COc1ccc(-c2cn[nH]c2-c2ccc(OCc3ccc(F)cc3)cc2O)cc1OC	MCF10A rereplic 21µM, ATXN2 expr inh inconclusive, S2 tox inconclusive, SW480 rerep 18µM, IL1B secr inh -88
COc1ccc(C(=O)/C=C/c2ccc(N3CCCCC3)c([N+](=O)[O-])c2)cc1	MCF10A rereplic 8.2µM, S2 tox inconclusive, SW480 rerep inconclusive, IL1B secr inh -101
O=c1nc(Nc2cccc(Cl)c2)oc2cc(Cl)oc(=O)c12	MCF10A rereplic 16µM (no result: ATXN2 expr inh)
Cc1ccc(C)c(NC(=S)/C(=C(\[O-])c2ccc(Cl)s2)[n+]2ccccc2)c1	MCF10A rereplic 0.651µM, S2 tox inconclusive
O=C1ON=C(c2ccccc2)/C1=C/c1ccccc1	IL1B secr inh -75 (no result: ATXN2 expr inh)
CN(C)S(=O)(=O)c1cccc(NC(=O)c2ccc(Sc3nncn3C)c([N+](=O)[O-])c2)c1	none (no result: ATXN2 expr inh)
CCOC(=O)c1c(C)oc2nc(C)nc(N(C)Cc3ccccc3)c12	ATXN2 expr inh inconclusive (no result: MCF10A rereplic, SW480 rerep, IL1B secr inh)
O=C(Nc1ccc(Nc2ccccc2)cc1)Nc1ccccc1Cl	MCF10A rereplic inconclusive, IL1B secr inh inconclusive
CCc1cccc(-n2c(=O)c3cccnc3n2CC(=O)Nc2ccc(F)c(C)c2)c1	none (no result: MCF10A rereplic, ATXN2 expr inh, S2 tox, SW480 rerep, IL1B secr inh)
COc1cc(/C=C2\C(=O)ON=C2c2ccccc2)cc(Cl)c1O	MCF10A rereplic inconclusive, ATXN2 expr inh inconclusive, S2 tox inconclusive
COc1ccc(-c2cn[nH]c2-c2ccc(OCc3ccccc3)cc2O)cc1OC	MCF10A rereplic inconclusive, S2 tox inconclusive, SW480 rerep inconclusive, IL1B secr inh -101
COc1ccc(N2CCN(c3ncnc4scc(-c5ccc(C)cc5)c34)CC2)cc1	MCF10A rereplic 23µM, ATXN2 expr inh inconclusive, SW480 rerep inconclusive
N/C(CCS(=O)(=O)c1ccc(Cl)cc1)=N\OC(=O)c1ccccc1Cl	S2 tox inconclusive, IL1B secr inh -51.2
Cc1ccccc1NC(=S)Nc1cccc2cnccc12	none
O=C(Cc1ccccc1)NCc1ccc(-n2cccc2)cc1	MCF10A rereplic 10µM, SW480 rerep 6.5µM
O=C1C(C2=C(O)c3ccccc3C2=O)=Nc2ccccc21	MCF10A rereplic 23µM, ATXN2 expr inh inconclusive, S2 tox inconclusive, SW480 rerep inconclusive, IL1B secr inh -93
CCOC(=O)c1c(-c2cccs2)csc1NC(=O)C(C)(C)C	MCF10A rereplic 13µM
O=C(NCc1ccccn1)c1nn(-c2ccccc2Cl)nc1CO	none (no result: MCF10A rereplic, ATXN2 expr inh, S2 tox, SW480 rerep, IL1B secr inh)
C=CCOC(=O)C1=C(C)NC(SCC(=O)Nc2nccs2)=C(C#N)C1c1ccc(Cl)cc1 (configuration not stated)	MCF10A rereplic 1µM, SW480 rerep 1.6µM (no result: S2 tox)
COc1cccc(/C=N/NC(=S)NC2CC3CCC2C3)c1OC (configuration not stated)	none (no result: ATXN2 expr inh)
O=C(Cc1ccc(-n2cccc2)cc1)NCc1ccccc1Cl	MCF10A rereplic 4.1µM, SW480 rerep 18µM
Cc1ccc(C2CC(=O)C=C(NCc3ccccc3)C2)cc1 (configuration not stated)	MCF10A rereplic 20.6µM, SW480 rerep 23.1µM
COc1ccc(-c2nc3sc(CCNC(=O)C(=O)Nc4ccc(C)c(F)c4)c(C)n3n2)cc1	none (no result: MCF10A rereplic, ATXN2 expr inh, S2 tox, SW480 rerep, IL1B secr inh)
S=C(Nc1cccc(Cl)c1)N(CCCN1CCCC1)Cc1cccn1Cc1ccc(Cl)cc1	MCF10A rereplic inconclusive, ATXN2 expr inh 32µM, S2 tox 28µM, IL1B secr inh -101
CC(C)c1ccc(NC(=O)C2Cc3ccccc3N2C(=O)c2ccccc2)cc1 (configuration not stated)	PINK1 modulator inconclusive (no result: MCF10A rereplic, SW480 rerep, IL1B secr inh)
Cc1ccc(C)n1-c1ccc(N2CCOCC2)c([N+](=O)[O-])c1	MCF10A rereplic inconclusive, S2 tox inconclusive, SW480 rerep inconclusive, IL1B secr inh -68
CCOC(=O)CCCCC(=O)c1[nH]c(=O)[nH]c1CSc1nc(-c2ccccc2)c(C#N)c(=O)[nH]1	MCF10A rereplic inconclusive, SW480 rerep inconclusive, IL1B secr inh -66 (no result: PINK1 modulator)
COc1ccc2nc3cccc(OC)c3nc2c1	MCF10A rereplic 1.3µM, S2 tox inconclusive, SW480 rerep inconclusive
COC(=O)COc1ccc(Cl)cc1C1Nc2ccccc2C(=O)N1c1ccc(OC)cc1 (configuration not stated)	none

Compound activity as filed in PubChem BioAssay.
